Compounds with a hit are over-represented: about 10% of the library has one in this group of screens.
SW480 rereplic = A quantitative high throughput screen for small molecules that induce DNA re-replication in SW480 colon adenocarcinoma cells; SW480 DNA re-replication, Hoechst DNA content imaging, 48 h; Potency, µM (highest dose often 46.1 µM), without a hit: at the top dose re-replication activation, most hits filed as activators; 340,000 compounds, 1.8% hits; AID 624297, 2012; also: % of control where 0% means no effect; nearly all actives have a fitted effect of over 55% in size
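Image-based read-out: total Hoechst fluorescence of nuclei (405 nm excitation, 500-530 nm emission), with hits raising the fraction of high-intensity nuclei. SW480 colon cells incubated 48 hr with compounds at 37 C.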
KB-3-1 tox = qHTS assay for MDR1-selective chemotherapeutics: Primary screen using the parental adenocarcinoma cell KB-3-1; Potency, µM (doses to about 46.1 µM), usual class: cytotoxic; AID 1347075, 2019; KB-3-1 viability, CellTiter-Glo ATP luminescence, 72 h; 400,000 compounds, 1.4% hits; also: % is scaled to controls: 0 for no effect and ±100 for the full control effect; nearly all actives have a fitted effect of over 60% in size
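Parental KB-3-1 adenocarcinoma cells in phenol-red-free DMEM with 10% FBS were pin-treated with compounds at several concentrations, incubated 72 h at 37 °C, and viability read by CellTiter-Glo luminescence; concentration-effect curves were fitted after normalization.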
MCF10A rereplic = A quantitative high throughput screen for small molecules that induce DNA re-replication in MCF 10a normal breast cells | 350,000 compounds, 2.9% hits | Potency, µM (series often up to 46.1 µM), for inactives: at the top dose activity, positive = re-replication, actives largely listed as activators | MCF 10A DNA re-replication, Hoechst nuclear intensity, 48 h; also: % of control where 0% means no effect; nearly all actives have a fitted effect of over 50% in size
KB-V1 MDR tox = qHTS assay for MDR1-selective chemotherapeutics: Primary screen using the drug-selected MDR subline cells KB-V1; KB-V1 MDR cells viability, CellTiter-Glo, 72 h; Potency, µM (series often up to 46.1 µM), most hits filed as cytotoxic; 400,000 compounds, 3.4% hits; AID 1347076, 2019; also: % is scaled to controls: 0 for no effect and ±100 for the full control effect; nearly all actives have a fitted effect of over 60% in size
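KB-V1 MDR subline cells in DMEM (phenol-red free, 10% FBS) exposed to compounds in qHTS concentration series for 72 h at 37 degrees C. Viability read by CellTiter-Glo luminescence; concentration-effect curves fitted after normalization and correction.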
RORg inh = qHTS for inhibitors of ROR gamma transcriptional activity. Nuclear receptor ROR-gamma (Mus musculus), P51450. Drosophila S2 Gal4-RORgamma UAS-luciferase reporter, 20 h. Potency, µM (top dose mostly 53.6 µM), for the others: at the highest dose activity change, negative = inhibition, most hits filed as inhibitors. 310,000 compounds, 5.4% hits. AID 2551, 2010; also: % is scaled to controls: 0 for no effect and ±100 for the full control effect; nearly all actives have a fitted effect of over 60% in size
Target sequence (P51450 whole entry, looked up, the tested form may be a part): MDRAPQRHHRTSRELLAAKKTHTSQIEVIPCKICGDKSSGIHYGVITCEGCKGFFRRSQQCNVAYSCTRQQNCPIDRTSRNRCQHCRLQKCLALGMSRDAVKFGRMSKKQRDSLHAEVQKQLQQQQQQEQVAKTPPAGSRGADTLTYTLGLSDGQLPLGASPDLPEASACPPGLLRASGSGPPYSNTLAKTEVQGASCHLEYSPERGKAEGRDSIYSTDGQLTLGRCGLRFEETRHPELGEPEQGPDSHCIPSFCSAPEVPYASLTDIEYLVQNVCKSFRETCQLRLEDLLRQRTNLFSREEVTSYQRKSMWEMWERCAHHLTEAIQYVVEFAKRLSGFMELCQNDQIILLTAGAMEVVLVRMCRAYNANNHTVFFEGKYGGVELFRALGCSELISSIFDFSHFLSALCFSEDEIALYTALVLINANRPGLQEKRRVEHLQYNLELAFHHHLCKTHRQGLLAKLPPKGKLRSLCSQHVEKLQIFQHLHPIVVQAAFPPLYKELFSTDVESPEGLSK
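Compounds are pin-transferred onto Drosophila Schneider cells expressing a copper-inducible Gal4–ROR gamma transactivation domain fusion. After 1 hr, copper sulfate is added to 700 uM final; luciferase is read 20 hr later.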
VP16 counter = VP16 counterscreen qHTS for inhibitors of ROR gamma transcriptional activity | Drosophila S2 Gal4-VP16 UAS-luciferase, luminescence, 20 h | Potency, µM (top dose mostly 53.6 µM), for inactives: at the highest dose activity, negative = inhibition, usual class: inhibitors | 310,000 compounds, 3.5% hits;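 also: Gal4-VP16 expression switched on by copper sulfate through the metallothionein promoter; % is scaled to controls: 0 for no effect and ±100 for the full control effect; nearly all actives have a fitted effect of over 50% in size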
Starred values were filed as active, the others as inactive; i = inactive; ? = inconclusive; . = no result shown; ! = a repeat was not active; [ ] = another dose, or the depositor's remark. Calls follow the shape of the dose curve; as a rule, active = well fitted curve in the direction sought with a large enough effect; inconclusive = small, poorly fitted or top-dose-only effect, or another doubt; inactive = no such curve, though single readings can be large; an effect the other way counts as inactive or inconclusive. Potency is read from the fitted curve at half-maximal effect.

SMILES	SW480 rereplic	KB-3-1 tox	MCF10A rereplic	KB-V1 MDR tox	RORg inh	VP16 counter
CCOC(=O)C(=O)N(Nc1ccccc1C)c1ccccc1C	-59%	i	-4%	i	2.8µM*	?
NS(=O)(=O)c1cccc(NC(=S)NC(=O)C23CC4CC(CC(C4)C2)C3)c1	3%	i	?	18µM*	12%	6%
O=C(Nc1ccccc1)C1CCN(c2ncc(-c3ccc4c(c3)OCCCO4)s2)CC1	.	i	.	i	.	.
Cc1ccc(S(=O)(=O)/C=C2\OCc3ccccc32)cc1	.	i	.	i	.	.
S=C1NCc2cncnc2N1	.	i	.	i	.	.
Nc1nonc1-n1nnc(C(=O)N/N=C/c2cccs2)c1CSc1ccccc1	?	i	?	?	?	5µM*
CC(=O)N1CCC2(CC1)C/C(=N\NC(=S)Nc1ccccc1F)c1cc(O)ccc1O2	?	?	?	i	13µM*	-5%
CCOc1ccc(NC(=O)c2cc(=O)[nH]c3ccccc23)cc1	-2%	i	?	i	-5%	-7%
Cn1nc(C(C)(C)C)cc1C(=O)N1CCCCC1c1cc(C(=O)Nc2ccccc2)no1 (stereo not given)	.	i	.	i	.	.
Cc1nc(C(F)(F)F)ccc1C(=O)N1CCCCCC1(C)C(=O)NCC(C)C (stereo not given)	.	i	.	i	.	.
COCCCNC(=O)c1cccc2c(-c3ccnn3C)coc12	.	i	.	i	.	.
CC1CC(C)(C)NC(=S)N1CCC(=O)N1CCc2ccccc21 (stereo not given)	1%	i	-2%	?	6.3µM*	?
CC1CC=C(c2ccccc2)C(=S)N1 (stereo not given)	-65%	i	?	i	1µM*	3.2µM*
CCNC(=S)N/N=C(\C)c1ccco1	?	i	?	i	4µM*	13µM*
O=[N+]([O-])c1ccc(N2CCOCC2)cc1NC(c1ccccc1)c1ccccc1	1%	i	14%	16µM*	3%	-9%
CCOC(=O)Cc1c(C)nc2c(-c3ccccc3)c(-c3ccccc3)[nH]n2c1=O	?	?	?	i	13µM*	?
CCOc1ccc(CCNc2nc3c(c(=O)n(C)c(=O)n3C)n2CC)cc1OCC	-1%	15µM*	0%	?	-19%	10%
CC(C)N(Cc1nc(-c2ccc3c(c2)OCO3)no1)Cc1nccn1C	4%	i	0%	?	14µM*	-8%
Cc1cccc(Nc2nnc(SCC(=O)Nc3cccnc3Cl)s2)c1	-14%	i	15%	15µM*	-16%	-5%
C[C@H](NC(=O)c1[nH]cnc1C(=O)Nc1ccc(Cl)cc1)c1ccccc1	-31%[9.22 µM]	?	16µM*	?	.	.
CCOc1ccc(C(=O)OCC(=O)Nc2cccnc2Cl)cc1OCC	-7%	i	-2%	18µM*	.	.
Clc1cccc(N2CCN(CCCN3CCN(c4ccccc4)CC3)CC2)c1	?	?	?	i	.	.
CCCCn1c(-c2cccs2)nc2nc3ccccc3nc21	?	i	14%	?	20%	-10%
COc1ccc(NCc2nc3ccccc3n2CCOc2ccc(C)cc2)cc1	4%	?	21µM*	?	20µM*	?
CC1(C(=O)NS(=O)(=O)c2ccc(Cl)cc2)CCN1C(=O)Cc1ccsc1 (stereo not given)	.	i	.	i	.	.
SMILES	SW480 rereplic	KB-3-1 tox	MCF10A rereplic	KB-V1 MDR tox	RORg inh	VP16 counter
CC(NC(=O)CCC(=O)NCc1ccc(F)cc1)c1ccccc1 (stereo not given)	43%	i	4%	i	-23%	-18%
Cc1cccc(/C=N/n2c(-c3ccncc3)n[nH]c2=S)c1	16%	i	?	i	11µM*	?
O=c1cc(-c2ccccc2Cl)oc2cc(O)cc(O)c12	1%	i	?	i	6%	4%
O=C(CN1C(=O)C2C3CCC(C3)C2C1=O)OCC(=O)c1cccc([N+](=O)[O-])c1 (stereo not given)	-2%	i	-3%	i	-4%	2%
COc1ccc(C2CC(=O)c3c([nH]c(C(=O)OC4CCCCCC4)c3C)C2)cc1OC (stereo not given)	.	i	.	i	.	.
Cc1cccc(NC(=O)Nc2ccc(C#N)cc2)n1	?	?	15µM*	?	-23%	-19%
CCOC(=O)SC1=N/C(=C\c2ccc(N(C)C)cc2)C(=O)S1	7%	i	-3%	i	13µM*	?
COCCNC(=O)C1(C)CCCN(Cc2cn(C)c3ccccc23)C1 (stereo not given)	.	i	.	i	.	.
C=CCn1c(O)c(N=NC(=S)Nc2ccccc2C)c2cc(S(=O)(=O)N3CCOCC3)ccc21	?	i	-31%	?	0.5µM*	2µM*
Cc1oc(-c2ccc(Cl)cc2)cc1C(=O)O	1%	i	2%	i	14µM*	?
COc1ccc(N(CC(=O)N2CCN(c3ccc(F)cc3)CC2)S(=O)(=O)c2c(C)nn(C)c2C)cc1	.	i	.	i	.	.
COc1cccc(C(=O)Oc2c(CN3CCOCC3)cc(Cl)c3cccnc23)c1	26%	?	14%	7.3µM*	2.8µM*	4.5µM*
N#Cc1ccccc1Cn1c(=O)n(Cc2ccc(C(=O)NC3CCN(Cc4ccccc4)CC3)cc2)c(=O)c2ccccc21	.	i	.	?	.	.
Cc1ccc2cc(C3CC(c4ccco4)=NN3S(=O)(=O)c3ccccc3)c(Cl)nc2c1 (stereo not given)	13%	?	4%	i	22%	-3%
Cc1ccc(CCNS(=O)(=O)c2ccc3c(c2)C(C(C)C)C(=O)N3)cc1 (stereo not given)	.	i	.	i	.	.
COc1ccc(CCN(Cc2ccccn2)C(=S)Nc2ccc(C)cc2)cc1OC	-1%	?	10%	23µM*	?	-4%
O=C(NCCN1CCOCC1)NC1(C(F)(F)F)Oc2ccccc2O1	1%	i	18%	i	-31%	-4%
O=C1c2ccccc2C(c2nnnn2Cc2ccccc2)N1Cc1cccnc1 (stereo not given)	.	i	.	?	.	.
CNc1cc(C)nc(-n2nc(C)cc2C)n1	1%	?	-3%	i	0.63µM*	2.5µM*
O=C(Cn1ncc2c3ccccc3n(Cc3cccc(Cl)c3)c2c1=O)N1CCCCC1	.	i	.	i	.	.
